# In PubChem BioAssay (NCI):
# The panel holds about 83,000 compounds, 20% with a hit somewhere; the sample as a whole holds those more often.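 Testing used 96-well plates and a 48-hour single-concentration exposure. Example: -40 means 40% of the starting cells died.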 Calls of active or inactive are those of the source.
# Test system: HOP-62 NSCLC
# Assay: NCI-60 one-dose screen, 48 h (100 = growth as untreated, 0 = no growth, -100 = all killed)
# Conditions: 10 µM
# Procedure: Growth inhibition of the HOP-62 human Non-Small Cell Lung tumor cell line is measured as a screen for anti-cancer activity. Cells are grown in 96 well plates and exposed to the test compound for 48 hours. Compounds are tested at a single concentration, which is 10^-5 M for most compounds. The reported endpoint is percent growth (GI% or GIPRCNT), where numbers from 0 - 100% represent growth inhibition, and numbers from -100% - 0 represent cell death. For example, a value of 40 represents 60% growth inhibition. A value of 0 means no net growth occurred over the course of the experiment. A value of -40 indicates 40% of cells at the beginning of the experiment died by the end of the experiment. A value of -100 means all cells are dead at the end of the experiment.
# NCI-60 Human Tumor Cell Lines Screen was performed using the standard one-dose NCI protocol, which is described in more detail at https://dtp.cancer.gov/discovery_development/nci-60/default.htm.
# Compounds with GIPRCNT values below 10 were considered active. Activity score was based on GIPRCNT using the following formula: […]
# Score is 0 for GIPRCNT values of 100 or above, 50 for GIPRCNT values of 0, and 100 for GIPRCNT values of -100.
row,SMILES,growth
1,CC1C(=NC(=O)c2cnccn2)C(C)C(c2ccc(Cl)cc2)NC1c1ccncc1 (stereo not given),97.7% (inactive)
2,CN(C)CCCSc1ccccc1NC1=C(Cl)C(=O)C(Nc2ccccc2SCCCN(C)C)=C(Cl)C1=O,118% (inactive)
3,CN(C)CCCOc1cccc(NC2=C(Cl)C(=O)C(Nc3cccc(OCCCN(C)C)c3)=C(Cl)C2=O)c1,-85.1% (active)
4,O=C(NCCCNS(=O)(=O)c1ccc(Cl)cc1)Nc1ccc(-n2cc(-c3ccncc3)c(-c3ccc(Cl)c(O)c3)n2)cc1,76.4% (inactive)
5,O=C(CSc1nnc(-c2cccnc2SCc2ccccc2)o1)Nc1nc(Cl)cc(Cl)n1,90.6% (inactive)
6,CC(=O)N[C@H](C(=O)N[C@@H](CCCNC(=N)N)C(=O)N[C@@H](CCCCN)C(=O)N[C@@H](CCCNC(=N)N)C(=O)N[C@]1(C)CCC/C=C\CCC[C@@](C)(C(=O)N[C@@H](CC(C)C)C(=O)N[C@@H](CC(C)C)C(=O)N[C@@H](CCC(N)=O)C(=O)N[C@@H](CCC(=O)O)C(=O)N[C@@H](CCCNC(=N)N)C(=O)N[C@@H](CCC(=O)O)C(=O)N[C@@H](CC(C)C)C(=O)N[C@H](C(=O)N[C@@H](CCC(=O)O)C(N)=O)C(C)C)NC(=O)[C@H](CCCNC(=N)N)NC(=O)[C@H](CC(C)C)NC1=O)C(C)C,109% (inactive)
7,CCOC(=O)CC(S(=O)(=O)c1ccccc1)S(=O)(=O)c1ccccc1,109% (inactive)
8,O=[N+]([O-])c1ccc(/C(=C/c2ccccc2)[n+]2ccccc2)cc1,110% (inactive)
9,COc1ccc(N(C)c2ncnc3occ(C)c23)cc1,34.6% (inactive)
10,C#CC(C)(O)[C@@H]1C[C@H](CC(=O)O)C1(C)C (stereo not given in full),112% (inactive)
11,COc1ccc(/C=C2\CCCC3=C2NC(N)=NC3c2ccc(OC)cc2)cc1 (stereo not given),110% (inactive)
12,COc1cccc(-c2nc3sccn3c2-c2cccc(S(C)(=O)=O)c2)c1,105% (inactive)
13,CC(C)(C)OC(=O)CN1CCc2c(sc3ncnc(N/N=C/c4cccc5ccccc45)c23)C1,45.5% (inactive)
14,CCN(CC)CCOc1cccc2c1C(=O)c1ccccc1C2=O,82.5% (inactive)
15,COc1ccc(-c2nnc(SCC(=O)Nc3ccc(C(=O)/C=C/c4ccccc4)cc3)n2-c2ccccc2)cc1OC,102% (inactive)
16,COc1ccc(Nc2cnc3cc(NS(=O)(=O)c4ccc(C)cc4)ccc3n2)cc1,79% (inactive)
17,CCN1CCN(CCC(=O)Nc2cccc(-n3cc(-c4ccncc4)c(-c4ccc(Cl)c(OC)c4)n3)c2)CC1,37.7% (inactive)
18,CCCCN1C(=O)CC(SC2CC(=O)N(CCCC)C2=O)C1=O (stereo not given),106% (inactive)
19,O=C1c2c(c(=O)[nH]c3ccccc23)CCN1Cc1ccccc1,92.7% (inactive)
20,Cc1cc(SC#N)cc(C(C)(C)C)c1O,100% (inactive)

row,SMILES,growth
1,Cc1ccc(C)c(COc2cc(NC(=O)c3ccc4c(c3)OCO4)ccc2N(C)S(C)(=O)=O)c1,16.1% (inactive)
2,O=C1CC(=O)N(C(=O)c2nn(-c3ccc(Cl)cc3)cc2O)N1,38.8% (inactive)
3,O=C(CNc1nnc(-c2cccnc2SCc2ccccc2)s1)Nc1nc(Cl)cc(Cl)n1,95.4% (inactive)
4,COc1ccc(-c2cc(-c3ccc(Cl)cc3)nc(SCCCC(=O)NO)n2)cc1,5.55% (active)
5,CC(=O)COc1ccc(Cl)cc1Cl,110% (inactive)
6,CCN(CC)CCCOc1cccc2c1C(=O)c1cccc(OCCCN(CC)CC)c1C2=O,48.1% (inactive)
7,O[C@@H]1CO[C@H]2[C@@H]1OC[C@@H]2O,107% (inactive)
8,COc1ccc(C(c2ccc(OCCN(C)C)cc2)c2cc3ccccc3c3ccccc23)cc1 (stereo not given),92.5% (inactive)
9,CN1CCN(CCCn2c(=O)c3sc4ncccc4c3n3nnc(-c4ccccc4)c23)CC1,21.7% (inactive)
10,CC(=O)N[C@H](C(=O)N[C@@H](CCCNC(=N)N)C(=O)N[C@@H](CCCCN)C(=O)N[C@@H](CCCNC(=N)N)C(=O)NC(C(=O)N[C@@H](CC(C)C)C(=O)N[C@@H](CCCNC(=N)N)C(=O)N[C@@]1(C)CCC/C=C\CCC[C@@](C)(C(=O)N[C@@H](CCCNC(=N)N)C(=O)N[C@@H](CCC(=O)O)C(=O)N[C@@H](CC(C)C)C(=O)N[C@H](C(=O)N[C@@H](CCC(=O)O)C(N)=O)C(C)C)NC(=O)[C@H](CCC(N)=O)NC(=O)[C@H](CC(C)C)NC(=O)[C@H](CC(C)C)NC1=O)[C@@H](C)O)C(C)C (stereo not given in full),-43.1% (active)
11,CCN(CC)c1ccc(/C=C2\SC(=O)C(Nc3nnc(-c4cccnc4SCc4ccccc4)o3)C2=O)cc1 (stereo not given),30.5% (inactive)
12,COc1cc2c(cc1OC)C(C(CCCCCC(CCC(C)C)C1NCCc3cc(OC)c(OC)cc31)CCC(C)C)NCC2 (stereo not given),-96.7% (active)
13,CC(C)c1ccc(C(C)C(=O)N(CC2=C(C(C)c3ccccn3)c3ccccc3C2)C(C)C)cc1 (stereo not given),59.2% (inactive)
14,Cc1cc(=O)n2nnc3cc(C(F)(F)F)ccc3n12,117% (inactive)
15,Cc1c(Cl)cccc1NC(=O)CCCl,86.9% (inactive)
16,O=C1/C=C/[C@@H](O)[C@@H]2C[C@@H](O)C[C@H]2/C=C/CCC[C@H](C(F)(F)F)O1,33% (inactive)
17,CNC(=O)c1cc(Oc2ccc3c(c2)sc2nc(-c4ccc(N)cc4)cn23)ccn1,46.8% (inactive)
18,COc1cc(C(=O)/C(C)=C/c2c[nH]c3ccccc23)cc(OC)c1OC,39.2% (inactive)
19,CCCCCCCCCCOC(c1ccccc1)c1ccccc1,87.8% (inactive)
20,Cc1ccc(C2NC(=S)N3C(c4ccc(C)cc4)NC(=S)N23)cc1 (stereo not given),-45.6% (active)
